# CHX counter – Cycloheximide Counterscreen for Small Molecule Inhibitors of Shiga Toxin | AID 2314, 2010 | cell reporter, cycloheximide protein synthesis inhibition counterscreen | 12% of 300,000 active | max response, %; in the data active = max response mostly above about 13%, no sharp cut-off; inactive = mostly below about 14%; also: read at 38.3 µM for the half of the compounds with a filed dose
# NS1 function inh – qHTS Assay for Inhibitors of Influenza NS1 Protein Function; AID 2326, 2010; 0.4% of 270,000 active; Potency, µM (highest dose often 46.1 µM); calls by dose curve; also: actives are rising curves; nearly all actives have a fitted effect of over 50% in size
#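 OD600 was taken as the measure of yeast growth restored by compound in an NS1-expressing S. cerevisiae strain. Cells had been washed out of glucose medium and diluted 1:100 into galactose -URA medium, pH 6.0.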
# Pf growth 96h – Primary qHTS for delayed death inhibitors of the malarial parasite plastid, 96 hour incubation; P. falciparum luciferase reporter growth, 96 h; Potency, µM (top dose mostly 28.7 µM), hits mostly inhibitors; 6.9% of 320,000 active; AID 504834, 2011
#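 Plates of compound plus infected erythrocytes (2% hematocrit, 0.05% parasitemia final) incubate 96 hours, 37 C, 5% CO2. Detection reagent added; reduced luminescence from the parasites' luciferase reporter flags inhibition.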
# Pf growth 48h – Primary qHTS for delayed death inhibitors of the malarial parasite plastid, 48 hour incubation. 5.9% of 310,000 active. P. falciparum luciferase growth in erythrocytes, 48 h. Potency, µM (top dose mostly 28.7 µM), actives largely listed as inhibitors. AID 504832, 2011
#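 Luminescence readout; reporter = integrated firefly luciferase in P. falciparum. RBC culture at 2% hematocrit, 0.1% parasitemia final, 37 C/5% CO2; decreased signal taken as growth inhibition.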
# Shiga inhibitor – A qHTS for Small Molecule Inhibitors of Shiga Toxin; AID 2315, 2010; 9.2% of 290,000 active; inhibition, % at 38.7 µM; Vero cells, Shiga toxin protein synthesis inhibition reporter; in the data active = inhibition mostly above about 28%, no sharp cut-off; inactive = mostly below about 43%
# Numbers stand for hits; - = inactive; ? = inconclusive; . = no result shown; [ ] = remark or other dose. Shown are actives, neighbours in structure and some others; about 21% of the full set was active somewhere. Unless noted, calls follow the shape of the dose curve; as a rule, active = well fitted inhibition curve with a large enough effect; inconclusive = small, poorly fitted or top-dose-only effect, or another doubt; inactive = no such curve, though single readings can be large or run the other way.
SMILES,CHX counter,NS1 function inh,Pf growth 96h,Pf growth 48h,Shiga inhibitor
O=C(Cc1ccc([N+](=O)[O-])cc1)NCc1cccnc1,-,-,-,-,-
COc1ccccc1-c1cc(SC)c(C#N)c(=O)o1,-,-,-,-,-
COc1ccc(-n2nc3cc(C)c(NC(=O)C(C)C)cc3n2)cc1,36,-,?,-,69
CCn1nc(C)c(CNC(=O)C2CCC(=O)N(CCc3ccc(Cl)cc3)C2)c1C (configuration not stated),-,-,9.28µM,-,-
O=C(CN1C2=NCCN2c2ccccc21)N1CCOCC1,-,?,-,-,-
CN(C)CCCOC(=O)c1cc2ccccc2o1,-,-,?,2.6µM,-
Cc1ccc(OCC(=O)c2ccc3c(c2)CCCC3)cc1C,36,-,-,-,92
Cc1cccc(NC(=O)CCCn2c(=S)[nH]c3ccccc3c2=O)c1,-,.,?,?,-
COc1ccc(N2CCN(S(=O)(=O)c3cn(C)cn3)CC2)cc1,-,-,-,-,-
O=C(CCCCCBr)N1CCC(CC2CC(c3cccc(Br)c3)=NO2)(C(=O)NCC2CCCCC2)CC1 (configuration not stated),-,-,5.22µM,?,-
Fc1cccc2sc(N3CCCCC3)nc12,54,-,-,-,57
Cc1ccc(NCC(=O)N/N=C\C(Br)=C\c2ccccc2)cc1,-,-,-,.,-
COc1ccc(-n2cccc2C=O)cc1,-,-,-,-,-
CCOC(=O)Cc1csc(NC(=S)NC(=O)c2ccccc2)n1,-,-,-,?,-
O=C(O)c1cc(NC(=O)c2cccc(F)c2)cc(NC(=O)c2cccc(F)c2)c1,-,?,-,-,-
COc1cc(C(=O)N(c2ccc(C)c(C)c2)C2C=CS(=O)(=O)C2)cc(OC)c1OC (configuration not stated),-,-,-[1.15 µM],-,-
FC(F)(F)c1cccc(Sc2nc(-c3ccccc3)nnc2C(F)(F)F)c1,-,-,?,11.7µM,-
CC(=O)Oc1ccc(C(=O)Nc2cccnc2)cc1,-,-,-,-,-
CCOc1ccc(N(C)S(=O)(=O)c2ccc(-c3ccc(=O)[nH]n3)s2)cc1,-,-,12µM,-,-
CCCCN(C(=O)CCC(=O)Nc1cc(C)on1)C(C(=O)NC1CCCC1)c1ccc(OCC)cc1 (configuration not stated),-,-,-,?,-
NC(=O)c1ccccc1NC(=O)CCc1ccccc1,29,-,-,.,-
O=C1c2ccccc2CN1C(CO)Cc1ccccc1 (configuration not stated),-,-,-,-,-
COc1cccc(C(=O)Nc2ccc3c(c2)C(=O)NC3=O)c1,-,-,-,-,-
CN(CCc1ccccn1)c1ccc2c(c1)Cc1ccccc1-2,.,-,.,.,.
C/C(Cl)=C\Cn1c(NCCc2ccccc2)nc2c1c(=O)n(C)c(=O)n2C,-,-,-,9.28µM,-
SMILES,CHX counter,NS1 function inh,Pf growth 96h,Pf growth 48h,Shiga inhibitor
O=C(NC1CCCN(Cc2ccc(Cl)cc2)C1)c1c(F)ccc(F)c1F (configuration not stated),-,-,4.65µM,-,-
CN(C)/[N+]([O-])=N/Oc1cc(ON=[N+]([O-])N2CCN(c3ncccn3)CC2)c([N+](=O)[O-])cc1[N+](=O)[O-],-,.,.,.,-
Cn1nc2c3ccccc3n(Cc3ccc(F)cc3)c2nc1=S,-,-,?,?,-
COCCCN(C(=S)NC(=O)c1ccc(C(C)(C)C)cc1)c1c(N)n(Cc2ccccc2)c(=O)[nH]c1=O,-,?,-,-,-
CC1=Nc2ccccc2/C1=C\c1sc(Nc2ccc(C)cc2)nc1O,-,-,6.6µM,?,-
COc1ccccc1N/C=C/C(=C(C#N)C#N)N(C)C,-,-,?,-,-
Cc1ccc(NC(=O)c2cnccn2)cc1C,34,-,-,-,.
O=C(OCc1nc2ccccc2s1)c1ccccc1O,67,.,-,-,58
COc1cccc2sc(N3CCN(C(=O)c4ccc([N+](=O)[O-])o4)CC3)nc12,.,.,0.74µM,0.83µM,.
CCOC(=O)c1ccc(N2Cc3ccccc3C2)cc1O,46,-,-,4.1µM,65
NC(=S)N/N=C1\CC(c2ccc3c(c2)OCCO3)Oc2ccc(F)cc21 (configuration not stated),-,-,12µM,?,-
CCC(C)(C)n1nnnc1C(c1ccc(OC)c(OC)c1)N1CCN(c2cccc(OC)c2)CC1 (configuration not stated),-,-,-,7.4µM,-
CC(=O)N1CCOc2ccc(S(=O)(=O)N3CCC(C)CC3)cc21,-,-,-,-,-
O=C(c1cnn2c1NC(c1ccc(Br)cc1)CC2C(F)(F)F)N1CCN(C23CC4CC(CC(C4)C2)C3)CC1 (configuration not stated),-,-,8.3µM,3.7µM,-
CC1(C)CC(CC(=O)Nc2nccs2)(c2ccccc2)CCO1 (configuration not stated),-,-,-,?,-
COc1ccc(OC)c(N2C(N)=NC(N)=NC23CCCC3)c1,-,-,-,-,-
CN(Cc1ccccc1)C(=O)CCSc1nc(-c2ccc3c(c2)OCO3)cc(C(F)(F)F)n1,-,-,-,9.28µM,-
N#CCc1nc(CSc2nc3ccccc3s2)cs1,58.3,-,?,-,87.2
Cc1cc(C)nc(SCC(=O)N/N=C\C(Br)=C\c2ccccc2)n1,-,-,-,-,-
COc1ccc(/C(N)=N/OC(=O)CCc2ccccc2)cc1,52,-,-,-,93
COc1ccc(-c2nnc(SCC(=O)Nc3ccccc3OC)o2)cc1,25,-,?,-,58
O=C(c1cc2c(s1)CCCC2)N1CCC2(CC1)OCCO2,21.7,-,.,-,75.7
CCOc1ccccc1C(=O)N[C@H](C(=O)Nc1ccc(OC)c(S(=O)(=O)N2CCOCC2)c1)C(C)C,-,.,?,13µM,-
CCn1c(C)cc(/C=C2\NC(=O)N(CC(=O)Nc3ccc(F)cc3)C2=O)c1C,-,?,-,-,-
CCS(=O)(=O)N1CCN(c2ccccc2)CC1,-,-,-,-,-
CN1C(=O)c2ccc(NC(=O)c3ccc(N4CCCCC4)c([N+](=O)[O-])c3)cc2C1=O,-,-,-,-,-
Cc1c(C(=O)OC(C)C)sc(N)c1C(=O)OC(C)C,32.0,-,-,-,106.6
Cc1cc(C)c2cc(C(=O)N3CCN(c4ncccc4C(F)(F)F)CC3)[nH]c2c1,-,-,?,-,-
C[N+]1(CCC[N+]2(C)C[C@H]3[C@H](C2)[C@H]2C=C[C@@H]3CC2)CCOCC1 (some centres not stated),.,-,.,.,.

# Source: PubChem (National Center for Advancing Translational Sciences (NCATS))
